# Bioassay records (PubChem BioAssay)
# TDP1 block: qHTS Assay for Inhibitors of Tyrosyl-DNA Phosphodiesterase (TDP1); Tyrosyl-DNA phosphodiesterase 1 (Homo sapiens), Q9NUW8; Potency, µM (titrated, usually from 130 µM), for inactives: at the highest dose activity change, negative = inhibition, most hits filed as inhibitors; AID 485290, 2010; recombinant TDP1, AlphaScreen DNA substrate cleavage; actives 0.28% (n = 350,000); note: potency is the fitted concentration of half-maximal effect; % is set by controls: 0 for no effect and ±100 for the full control effect; nearly all actives have a fitted effect of over 40% in size
#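 E. coli-derived human Tdp1, 1 nM final. Cpd preinc 15 min RT; substrate 15 nM final, 5 min RT; AS bead mix 10 ug/ml final, 10 min RT. Signal loss = tyrosine-FITC cleavage. No-enzyme wells = max signal.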
# JMJD2A Tudor inh: qHTS Assay for Inhibitors of JMJD2A-Tudor Domain; Lysine-specific demethylase 4A (Homo sapiens), O75164; AlphaScreen JMJD2A-Tudor / H3K4me3 peptide binding; Potency, µM (titrated, usually from 114 µM), without a hit: top-dose activity change, negative = inhibition, usual class: inhibitors; actives 4.4% (n = 390,000); AID 504339, 2011; note: potency is the fitted concentration of half-maximal effect; % is set by controls: 0 for no effect and ±100 for the full control effect; nearly all actives have a fitted effect of over 50% in size
# BAZ2B inh: qHTS Assay for Inhibitors of BAZ2B; Bromodomain adjacent to zinc finger domain protein 2B (Homo sapiens), Q9UIF8; AlphaScreen BAZ2B-H3K14Ac peptide displacement; Potency, µM (top dose mostly 114 µM), for the others: at the top dose activity change, negative = inhibition, usual class: inhibitors; actives 4.4% (n = 360,000); AID 504333, 2011; note: potency is the fitted concentration of half-maximal effect; % is set by controls: 0 for no effect and ±100 for the full control effect; nearly all actives have a fitted effect of over 60% in size
#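 Complex of BAZ2B and biotin-H3K14Ac (50 nM apiece) forms over 30 min at RT, then faces library compounds up to 110 uM for another 30 min; AlphaScreen beads added, 20 min dark incubation, luminescence read.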
# CtBP-E1A inh: qHTS Assay for Inhibitors of the CtBP/E1A Interaction; activity change, % (no concentration beside the values); CtBP / adenovirus E1A interaction (AlphaScreen); AlphaScreen GST-E1A/His-CtBP binding, 1536-well; stronger effect = lower value; actives 0.49% (n = 340,000); in the data active = activity change below about -65%; inconclusive = mostly about -30% to -63%; note: % is set by controls: 0 for no effect and ±100 for the full control effect
#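 In 5 uL wells, 23 nL compound meets equimolar GST-E1A and His-CtBP (5X stock 125 nM each) for 2 h, 37 °C. Beads (5X, 50 ug/mL) then 1 h, 37 °C, dark.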
# HP1b chromo inh: HTS for Inhibitors of HP1-beta Chromodomain Interactions with Methylated Histone Tails | Chromobox protein homolog 1 (Homo sapiens), P83916 | AlphaScreen HP1-beta / biotin-H3K9me3 peptide binding | Potency, µM (top dose mostly 114 µM), for the others: top-dose activity change, negative = inhibition, usual class: inhibitors | actives 0.56% (n = 390,000) | AID 540317, 2011; note: potency is the fitted concentration of half-maximal effect; nearly all actives have a fitted effect of over 70% in size
#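 HP1-beta protein (50 nM final) preincubated 30 min at room temperature with biotinylated H3(1-18)K9me3 peptide (50 nM) in PBS pH 7.4, 0.01% Tween-20, then compound added for 30 min. AlphaScreen streptavidin donor/nickel chelate acceptor beads (10 ug/mL final), 30 min dark, luminescence read.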
# Six1-Eya2 blk: qHTS Assay for Inhibitors of the Six1/Eya2 Interaction; Homeobox protein SIX1 (Homo sapiens) + Protein phosphatase EYA2 (Homo sapiens), …; AlphaScreen GST-Six1/His-Eya2 binding, biochemical; stronger effect = lower value; activity change, % (test concentration not listed); actives 0.56% (n = 360,000); in the data active = activity change below about -65%; inconclusive = mostly about -30% to -63%; note: % is set by controls: 0 for no effect and ±100 for the full control effect
#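 AlphaScreen with GST-Six1 and His-Eya2 (5X mix: 250 nM and 500 nM), glutathione donor and nickel acceptor beads; buffer 50 mM Tris pH 8.0, 300 mM NaCl, 1 mM TCEP; 1 h at 37 C in the dark.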
# Active calls of the source: *; ? = inconclusive; . = not tested or not shown; ! = a repeat was not active; [ ] = remark or other dose. Compounds with a hit are over-represented: about 5.3% of the library has one in this group of screens. Unless noted, calls come from the whole dose curve; as a rule, active = well fitted inhibition curve with a large enough effect; inconclusive = small, poorly fitted or top-dose-only effect; inactive = no such curve, though single readings can be large or run the other way.
SMILES,TDP1 block,JMJD2A Tudor inh,BAZ2B inh,CtBP-E1A inh,HP1b chromo inh,Six1-Eya2 blk
O=c1[nH]c(=S)n(Cc2ccco2)c(O)c1C=NCc1cccs1,-5%,?,5µM*,-12,?,-4
COc1ccc(CCNC(=O)CCS(=O)(=O)c2ccc3c(c2)oc(=O)n3C)cc1OC,1%,-9%,-17%,6,64%,0
CCC(C)(C)NC(=O)C(NS(=O)(=O)c1cccs1)c1ccccc1 (stereo unspecified),7%,-5%,5%,-14,28%,-25
CCCCC(=O)N/N=C/c1c(O)n(CC)c(=S)[nH]c1=O,8%,?,?,0,55%,-78*
CCOC(=O)CC(NC(=O)C(Cc1ccc(N(CCCl)CCCl)cc1)NC(C)=O)C(=O)OCC (stereo unspecified),-14%,13µM*,20µM*,6,?,3
CCN1C(=O)c2ccccc2Sc2ccc(NC(=O)c3ccc(C)c(F)c3)cc21,-2%,?,1%,.,25%[57 µM],.
Cc1ccc(CN2CCN(Cc3ccccc3)CC2)cc1,-2%,-18%,?,-10,11%,0
CSc1ccc(CN2CCN(C(=O)Cc3ccccc3)CC2)cc1,.,20µM*,.,.,?,11
CCCCC(=O)Cl,8%,.,.,.,.,.
O=C1CC(c2ccccc2)CC(O)=C1C=NCCN1CCN(C(=O)Cc2ccccc2)CC1 (stereo unspecified),2%,-11%,10%,-2,44%,0
COc1cccc(CNCCc2ccc3c(c2)OCO3)c1OC,.,79µM*,56µM*,.,-13%,-3
S=c1[nH]nc(-c2ccccc2)n1CC1CCCO1 (stereo unspecified),10%,40µM*,-1%,1,48%,10
CCn1ncc(-c2ccnc3cc(C(=O)O)nn23)c1C,0%,25µM*,32µM*,1,15%,?
CCCCC/C=C\C/C=C\C/C=C\C/C=C\CCCC(=O)NCC(=O)O,32µM*!,.,.,.,.,.
Cc1cc(C)nc(N/N=C/C2=C(O)CC(c3ccccc3)CC2=O)n1 (stereo unspecified),.,.,22µM*,.,.,.
c1ccc2c(CCNC3CCCCC3)c[nH]c2c1,-5%,32µM*,?,-3,79µM*,-7
COc1ccc(CCNCc2ccncc2)cc1,-10%,1.3µM*,56µM*,-1,?,4
CC1(O)CCC2C3CCC4=CC(=O)CCC4=C3C=CC21C (stereo unspecified),.,-12%,.,1,17%[57 µM],0
Cc1cccc(OCC(=O)N2CCN(Cc3cccnc3)CC2)c1,3%,2.8µM*,?,-4,?,-3
O=C1NC(=O)C(Nc2ccc(Cl)c(Cl)c2)C(=O)N1,.,32µM*,.,10,13%,16
CCC(C)/C=C(C)/C=C/C1=CC2=C(Cl)C(=O)C(C)(OC(C)=O)C(=O)C2=CO1 (stereo unspecified),12%,35µM*,25µM*,?,?,-28
O=S(c1ccccc1)c1ccccc1,.,-5%,.,-14,42%,4
CNc1ccc2oc(C[C@@H]3OC4(CC[C@@H]3C)O[C@H]([C@@H](C)C(=O)c3ccc[nH]3)[C@H](C)C[C@H]4C)nc2c1C(=O)O (stereo partly specified),24%,.,.,.,.,.
COc1cccc(OC)c1-c1nn2c(-c3n[nH]c4c3CCC4)nnc2s1,-5%,-15%[57.1 µM],.,.,13%[57 µM],.
O=C(CCl)c1ccccc1,3%,.,.,.,.,.
SMILES,TDP1 block,JMJD2A Tudor inh,BAZ2B inh,CtBP-E1A inh,HP1b chromo inh,Six1-Eya2 blk
OCc1cccc[n+]1CCc1ccccc1,.,-10%,.,2,41%,0
Nc1nc(/C(=C/CC(=O)O)C(=O)NC2C(=O)N3C(C(=O)O)=CCSC23)cs1 (stereo unspecified),25µM*,.,.,.,.,.
Cc1nn(CCc2n[nH]c(=S)n2-c2cccc(Cl)c2)c(C)c1[N+](=O)[O-],4%,45µM*,2%,4,21%,0
CN1C(=O)C(=Cc2ccc(Sc3ccccc3)o2)C(=O)N(C)C1=S,.,50µM*,.,-4,?,-13
Oc1cc2c(cc1CN1CCN(c3ccccc3F)CC1)OCO2,6%[0.0935 µM],40µM*,?,-17,71µM*,-27
CCN(CC)c1ccc(C=C2C(=O)NC(=S)NC2=O)cc1,.,45µM*,50µM*,.,?,4
Cc1cc(OC(C)C(=O)NCc2cccnc2)c2c3c(c(=O)oc2c1)CCC3 (stereo unspecified),-19%,89µM*,-8%,5,95%,3
O=C1NC(=O)C(=Cc2ccco2)C(=O)N1,.,45µM*,.,10,-34%[57 µM],-14
C[C@]12[C@H](O)CC3C(CC[C@@H]4C[C@@H](O)CC[C@]34C)[C@@]1(O)CC[C@@H]2C1=CC(=O)OC1 (stereo partly specified),12%[56.1 µM],.,.,.,.,.
COC1=CC(=O)O[C@H](/C=C/c2ccc3c(c2)OCO3)C1,11%,.,.,.,.,.
O=C1NC(=O)N(Cc2ccc(F)cc2)C(=O)/C1=C/c1cccs1,-5%,-29%,79µM*,-1,27%,-8
COc1ccc(C=O)cc1,1%,3%,1%,3,49%,2
COc1ccc(CCN)cc1,11%,.,.,.,.,.
CCOC(=O)N1CCC(NC(=O)CCc2nc(C3=CCN(C)CC3)no2)CC1,10%,-6%,79µM*,2,13%,25
Cc1ncc(C[n+]2csc(CCOP(=O)(O)O)c2C)c(N)n1,15%,.,.,.,.,.
Nc1ccc([N+](=O)[O-])cc1N,15%,.,.,.,.,.
CCN1CCN(CC(c2ccccc2)c2ccccc2)CC1,.,0.79µM*,10µM*,-1,?,0
